Test [1] can be described thus: Wnt pathway potentiators raising nuclear beta-catenin – imaging, WNT3A-conditioned medium, mouse C2C12, NPC library, primary screen (AID 1117326; in the data active means nuclear beta-catenin stimulation mostly above about 4.2%, no sharp cut-off; inactive means mostly below about 10%; further: reference of the scale not given here). The following applies: stronger effect = higher value.
Test [2] in a line: stimulators of insulin release from INS-1E, primary screen, cell-based, 5 mM glucose, NPC library (AID 1117329;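 active means compound raises insulin release from rat beta cells at 5 mM glucose, no numeric limit stated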; further: reference of the scale not given here). Particulars: rat INS-1E insulin secretion, at 10 µM, stronger effect = higher value.
A short description of test [3]: growth inhibition of GSK3B-pretreated HCT116 cells – cell-based, CellTiter-Glo, 0.2 to 20 µM (AID 1117336;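 active means compounds lowering colon cancer cell viability after pretreatment blocking the GSK3B kinase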). Particulars: HCT116 viability after GSK3B inhibitor, at 20 µM, stronger effect = higher value.
Test [4] can be described thus: inhibition of endothelial tube formation, primary screen, imaging, VEGF stimulated, CD31 staining, tube area, NPC library (AID 1117340;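 active means compound that reduces growth-factor-driven endothelial tube area in a mixed cell culture, no cutoff stated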). Particulars: VEGF-stimulated ADSC/ECFC co-culture, at 10 µM, stronger effect = higher value.
The nature of test [5]: GLP1 release stimulators, primary, NCI-H716, NPC library (AID 1117341;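 active means compound raises GLP1 secretion from the human gut endocrine cells, with no numeric limit stated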; further: reference of the scale not given here). The following applies: NCI-H716 cells, at 10 µM, stronger effect = higher value.
The nature of test [6]: HCT116 colon cancer cell growth inhibition, primary screen, CellTiter-Glo luminescence, NPC library (AID 1117342;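 active means compounds that lower survival of HCT116 colon cancer cells in the luminescence readout, no numeric limit stated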). The following applies: at 20 µM (top of the series). For orientation: In ATP-based viability assays light output follows the ATP content of the culture.
Test [7] can be described thus: reduced SW480 viability measured with CellTiter-Glo, NPC library, primary (AID 1117343). The following applies: CellTiter-Glo luminescence; at 20 µM (top of the series).
A short description of test [8]: NPC library primary testing for decreased DLD-1 cell viability via CellTiter-Glo (AID 1117346;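 active means compounds that lower survival of DLD-1 colon cancer cells in the luminescence readout, no cutoff given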). Particulars: DLD-1 viability, CellTiter-Glo luminescence; at 20 µM (top of the series).

SMILES strings stand for the structures. Activity calls are given as the source filed them.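 How the source made its calls, unless noted: active means compounds that lower viability of the colon cancer cells in the luminescence readout, with no numeric limit stated; inactive means the rest.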 Residues, ends and D or L forms follow the SMILES beside them.

As for `Cc1cnc(NS(=O)(=O)c2ccc(N)cc2)nc1`, the nuclear beta-catenin stimulation in test [1] (at 10 µM) was 1.1% (inactive); in test [1] (stimulation, at 2 µM) it was -0.7%. In test [2], the insulin secretion stimulation is 1.8% (inactive). The viability decrease in test [3] is 7.4% (inactive). The tube area decrease in test [4] is -8.2% (inactive). Also, the GLP1 secretion stimulation in test [5] is -0.6% (inactive). The inhibition of viability in test [6] is -6.6% (inactive). Further, the viability decrease (inhibition) in test [7] was 7.7% (inactive); in test [8] it was 6.6% (inactive).

Take `O=C(O)CNC(=O)CNC(=O)CNC(=O)CSC(=O)c1ccccc1`: the nuclear beta-catenin stimulation is -0.8% (inactive) in test [1] (at 10 µM) and -1.6% in test [1] (stimulation, at 2 µM). Also, in test [2], the insulin secretion stimulation was 1.2% (inactive). Moreover, the viability decrease in test [3] is -1.9% (inactive). Further, the tube area decrease in test [4] was -8.3% (inactive). Moreover, the GLP1 secretion stimulation in test [5] is 4.6% (inactive). Further, in test [6], the inhibition of viability was 0.6% (inactive). Also, the viability decrease (inhibition) was 12.5% (inactive) in test [7] and 14.5% (inactive) in test [8].

Turning to `O=S(=O)(O)c1ccc(O)cc1`, the nuclear beta-catenin stimulation in test [1] (at 10 µM) is 0.1% (inactive); in test [1] (stimulation, at 2 µM), 2%. In test [2], the insulin secretion stimulation is -2.6% (inactive). For the same compound, in test [3], the viability decrease is -3.65% (inactive). Further, the tube area decrease in test [4] was 5.3% (inactive). The GLP1 secretion stimulation in test [5] was -0.7% (inactive). Moreover, the inhibition of viability in test [6] was -4% (inactive). The figures for the viability decrease (inhibition) in test [7] and in test [8] were 11.5% (inactive) and -5.95% (inactive), respectively.

As to `CC(C)(C)c1nnc(NS(=O)(=O)c2ccccc2)s1`, the nuclear beta-catenin stimulation is 0.7% (inactive) in test [1] (at 10 µM) and 1.5% in test [1] (stimulation, at 2 µM). Moreover, the insulin secretion stimulation in test [2] is 33.5% (active). The viability decrease in test [3] is -0.1% (inactive). Further, the tube area decrease in test [4] is 17.7% (inactive). The GLP1 secretion stimulation in test [5] was -0.5% (inactive). In addition, the inhibition of viability in test [6] was -5.8% (inactive). For the same compound, the viability decrease (inhibition) is -1.2% (inactive) in test [7] and -7% (inactive) in test [8].

As to `CN1CC(O)c2cc(N=NC(N)=O)c(O)cc21` (centres undefined), the nuclear beta-catenin stimulation was 1.3% (inactive) in test [1] (at 10 µM) and 1.3% in test [1] (stimulation, at 2 µM). The insulin secretion stimulation in test [2] is -1.7% (inactive). The viability decrease in test [3] is 2% (inactive). The tube area decrease in test [4] was -33% (inactive). The GLP1 secretion stimulation in test [5] is 2.9% (inactive). For the same compound, in test [6], the inhibition of viability was -4.6% (inactive). Further, the viability decrease (inhibition) was 4.9% (inactive) in test [7] and 2.4% (inactive) in test [8].

For `CC(C)[N+](C)(C)CC(O)COc1cccc2ccccc12` (centres undefined), the nuclear beta-catenin stimulation in test [1] (at 10 µM) is -2.3% (inactive); in test [1] (stimulation, at 2 µM), -0.7%. Further, the insulin secretion stimulation in test [2] is 2.4% (inactive). In test [3], the viability decrease was 7.2% (inactive). For the same compound, the tube area decrease in test [4] was -21% (inactive). In test [5], the GLP1 secretion stimulation is 3% (inactive). Further, in test [6], the inhibition of viability is 34.1% (inactive). In addition, the viability decrease (inhibition) was -0.7% (inactive) in test [7] and 5.7% (inactive) in test [8].

Turning to `NC(N)=NN=C(/C=C/c1ccc([N+](=O)[O-])o1)/C=C/c1ccc([N+](=O)[O-])o1`, the nuclear beta-catenin stimulation in test [1] (at 10 µM) was -3% (active); in test [1] (stimulation, at 2 µM), 56.2%. Further, the insulin secretion stimulation in test [2] is 6% (inactive). Further, the viability decrease in test [3] is 99.3% (active). The tube area decrease in test [4] was 38.8% (active). For the same compound, the GLP1 secretion stimulation in test [5] is -3% (inactive). Moreover, the inhibition of viability in test [6] is 99.5% (active). The figures for the viability decrease (inhibition) in test [7] and in test [8] were 102% (active) and 96% (active), respectively.

For the compound `CC(=O)N[C@@H](CO)C(=O)N[C@@H](CC(=O)O)C(=O)N[C@@H](CCCCN)C(=O)N1CCC[C@H]1C(=O)O` (Ac-SDKP-OH), the nuclear beta-catenin stimulation was 0.3% (inactive) in test [1] (at 10 µM) and 0.6% in test [1] (stimulation, at 2 µM). In addition, the insulin secretion stimulation in test [2] was 1.8% (inactive). Moreover, the viability decrease in test [3] is -7.1% (inactive). Further, the tube area decrease in test [4] is -14.3% (inactive). For the same compound, the GLP1 secretion stimulation in test [5] was -1.6% (inactive). Besides, the inhibition of viability in test [6] was -0.1% (inactive). The viability decrease (inhibition) is -6% (inactive) in test [7] and 7% (inactive) in test [8].

For `COc1cc(C=C2CCC/C(=C\c3ccc(O)c(OC)c3)C2=O)ccc1O`, the nuclear beta-catenin stimulation in test [1] (at 10 µM) is 118% (active); in test [1] (stimulation, at 2 µM), 4.1%. For the same compound, the insulin secretion stimulation in test [2] is 11.1% (inactive). Also, the viability decrease in test [3] is 99.1% (active). In test [4], the tube area decrease was 106% (active). The GLP1 secretion stimulation in test [5] is -3% (inactive). Also, in test [6], the inhibition of viability is 99.5% (active). The viability decrease (inhibition) in test [7] was 103% (active); in test [8], 101% (active).

On to `O=C(Nc1ccc(Cl)cc1)Nc1ccc(Cl)c(C(F)(F)F)c1`, for which the nuclear beta-catenin stimulation in test [1] (at 10 µM) was 25.5% (inactive); in test [1] (stimulation, at 2 µM) it was -0.2%. The insulin secretion stimulation in test [2] is -0.8% (inactive). In addition, the viability decrease in test [3] was 99.4% (active). Moreover, the tube area decrease in test [4] was 108% (active). Also, in test [5], the GLP1 secretion stimulation was -3.9% (inactive). In addition, the inhibition of viability in test [6] is 99.3% (active). Further, the viability decrease (inhibition) in test [7] and in test [8] was 102% (active) in each case.

As to `OCCCc1ccccc1`, the nuclear beta-catenin stimulation is 1.8% (inactive) in test [1] (at 10 µM) and 4.5% in test [1] (stimulation, at 2 µM). Besides, in test [2], the insulin secretion stimulation was 3.2% (inactive). Also, the viability decrease in test [3] was 9.55% (inactive). The tube area decrease in test [4] is -11.1% (inactive). The GLP1 secretion stimulation in test [5] was 4.3% (inactive). In addition, the inhibition of viability in test [6] was -1.15% (inactive). Besides, the viability decrease (inhibition) in test [7] is -15.8% (active); in test [8], 7.85% (inactive).

Turning to `COC(=O)[C@H]1[C@H]2C[C@@H]3c4[nH]c5cc(OC)ccc5c4CCN3C[C@H]2C[C@@H](OC(=O)/C=C/c2ccc(O)c(OC)c2)[C@@H]1OC`, the nuclear beta-catenin stimulation was 74.6% (active) in test [1] (at 10 µM) and 3.6% in test [1] (stimulation, at 2 µM). Further, in test [2], the insulin secretion stimulation is 0.4% (inactive). Moreover, the viability decrease in test [3] is 91.8% (active). The tube area decrease in test [4] was 21% (inactive). The GLP1 secretion stimulation in test [5] is 0.1% (inactive). Moreover, in test [6], the inhibition of viability is 85% (active). For the same compound, the viability decrease (inhibition) was 142% (active) in test [7] and 102% (active) in test [8].

With `O=S(=O)(O)CC(S)CS` (centres undefined), the nuclear beta-catenin stimulation in test [1] (at 10 µM) was -1% (inactive); in test [1] (stimulation, at 2 µM) it was -0.1%. The insulin secretion stimulation in test [2] is -3.4% (inactive). Also, the viability decrease in test [3] was -25.4% (inactive). Further, the tube area decrease in test [4] is -1.9% (inactive). The GLP1 secretion stimulation in test [5] is -7% (inactive). Also, the inhibition of viability in test [6] was 4.3% (inactive). Also, the values for the viability decrease (inhibition) in test [7] and in test [8] were 3.8% (inactive) and -6.6% (inactive), respectively.

Take `CN(C)[C@@H]1C(=O)C(C(=O)NCN2CCCC2)=C(O)[C@@]2(O)C(=O)C3=C(O)c4c(O)cccc4[C@@](C)(O)C3C[C@@H]12` (some centres undefined): the nuclear beta-catenin stimulation in test [1] (at 10 µM) was 3.5% (inactive); in test [1] (stimulation, at 2 µM) it was 3.1%. The insulin secretion stimulation in test [2] was 2.3% (inactive). Also, the viability decrease in test [3] was -20.7% (inactive). Also, the tube area decrease in test [4] was -7.9% (inactive). For the same compound, the GLP1 secretion stimulation in test [5] is 25.3% (active). The inhibition of viability in test [6] was 3.4% (inactive). Further, the viability decrease (inhibition) in test [7] was -73.8% (inactive); in test [8], 2.6% (inactive).

On to `Nc1ccc(S(=O)(=O)NCc2ccccc2)cc1`, for which the nuclear beta-catenin stimulation in test [1] (at 10 µM) was 0.8% (inactive); in test [1] (stimulation, at 2 µM), 1.8%. In test [2], the insulin secretion stimulation is -2.5% (inactive). For the same compound, the viability decrease in test [3] was -8.1% (inactive). Further, the tube area decrease in test [4] is -5.2% (inactive). Further, the GLP1 secretion stimulation in test [5] is 0.6% (inactive). Moreover, the inhibition of viability in test [6] is -18.3% (inactive). Besides, the figures for the viability decrease (inhibition) in test [7] and in test [8] were 37.6% (inactive) and 10.1% (inactive), respectively.

`CNc1c2c(nn1C)CCCC2`: the nuclear beta-catenin stimulation was 0.2% (inactive) in test [1] (at 10 µM) and 0.4% in test [1] (stimulation, at 2 µM). In test [2], the insulin secretion stimulation was 0% (inactive). The viability decrease in test [3] was -3.4% (inactive). The tube area decrease in test [4] was 16.1% (inactive). Also, the GLP1 secretion stimulation in test [5] is 0% (inactive). The inhibition of viability in test [6] was -4.2% (inactive). Further, the viability decrease (inhibition) is -2.2% (inactive) in test [7] and 0.1% (inactive) in test [8].
